In ChEMBL document CHEMBL4513216, “Probing the Open Global Health Chemical Diversity Library for Multistage-Active Starting Points for Next-Generation Antimalarials” (ACS Infect Dis, 2020) one finds INHIBITION data, which are given here for 69 compounds.

SMILES strings stand for the structures. The campaign covered roughly 65,000 compounds. About 2,100 (3.2%) showed an effect of 50% or more. The median lay at about -52%. The sample as a whole holds a higher share of strong results than the screen did.

The test system of the assay is Plasmodium falciparum. The experiment in a line: Screen against P. falciparum Asexual Blood Stage (ABS), at 5uM. As to conditions: tested at 5 uM. Format: functional, Dd2.
Consider `Cc1cc(Cl)ccc1C(=O)C1CCCN(Cc2cnc(N(C)C)s2)C1` (centres undefined), for which the INHIBITION is -28.8%.

Turning to `CCCn1ncc(CN2CCCC(C(=O)c3ccc(SC)cc3)C2)c1C` (centres undefined), the INHIBITION was found to be 65.8%. On to `Cc1cnc(N2C[C@H]3CCN(CC4CC4)C[C@@H]3C2)nc1`, for which the INHIBITION came out at 40.6%. For `COc1ccc(CNC(Cc2ccsc2)c2ncccc2C)cc1OC` (centres undefined), the INHIBITION is on record as 74.7%. Take `O=C(C1CCC1)N1CCO[C@@H]2CNC[C@@H]21`: the INHIBITION came out at -39.2%. As for `Cc1ccc(CN2CC[C@H]3NC(=O)CC[C@@H]32)o1`, the INHIBITION was -34.6%. Regarding `O=C(C1CC(=O)N(c2ccccc2Br)C1)N1CCC2(CC1)OCCO2` (centres undefined), the INHIBITION was -113%. As for `CC(C)c1nc(CNCC2CCCN2c2cccnn2)cs1` (centres undefined), the figure is 71.1%.

On to `Cc1cc(CN2CCc3nc(N4CCOCC4)nc(O)c3CC2)c(C)s1`, for which the INHIBITION is listed as 77.6%. For `CCN1CCOCC2(C1)CN(C(=O)c1c(C)noc1C)CCO2` (centres undefined), the INHIBITION is -31%. For the compound `Cc1cc(CN2C[C@@H]3COC[C@]3(COCc3csc(C)n3)C2)no1`, the INHIBITION was -58.8%.

With `O=C(N1CCOCC1)N1CCC2(CCNC2)C1` (centres undefined), the INHIBITION is listed as -12.3%. As for `COC1CCC[C@@H]2CN(Cc3csc(C)n3)C[C@H]12` (some centres undefined), the figure is 24.8%.

On to `c1ccc(CO[C@@H]2CC[C@H]3[C@H]2OCCN3Cc2ccsc2)nc1`, for which the INHIBITION was -80.3%.

As for `COc1cc(CNC(C)Cn2cccn2)cc(OC)c1OC` (centres undefined), the INHIBITION is given as -12.2%.

Regarding `Cc1cc(C)c2[nH]c(C)c(CC(=O)N(C)CCN(C)C)c2c1`, the INHIBITION came out at 61.9%.

As for `COCCN1CCN(Cc2ccncc2)c2ncccc2C1`, the INHIBITION is reported as 6.88%. Consider `COc1ccccc1CNCc1nn(-c2ccccc2)c2c1CCC2`, for which the INHIBITION is given as 81.6%.

Take `Cc1cccnc1CN(C)CC1(O)CCCN(CC2CCCCC2)C1=O` (centres undefined): the INHIBITION came to 44.3%.

`O=C(NC1CC(F)(F)C1)[C@]12COC[C@H]1CN(Cc1cccnc1)C2`: the INHIBITION is recorded as -63.2%. Regarding `O=C(Cc1ccsc1)N1CCN(CCOc2ccccc2)CC1`, the INHIBITION is given as 19.5%.

Regarding `Cn1ccnc1CN1CCN2C[C@H](Oc3cncnc3)C[C@H]2C1`, the INHIBITION is -70.4%.

Consider `CN1C(=O)C2(CCN(CC3CC3)CC2)c2ccccc21`, for which the INHIBITION came out at 25.6%.

On to `CCC[C@H]1CN(S(=O)(=O)c2ccc(CC)s2)C[C@@H]1N`, for which the INHIBITION stood at 75.8%. As to `c1cncc(CN2CCO[C@H]3[C@H](OCCN4CCCC4)CC[C@@H]32)c1`, the INHIBITION is listed as -68.3%.

Consider `CC(=O)N1CC2(CCNCC2)c2cc(C)ccc21`, for which the INHIBITION was 1.98%. The same measure for `c1cc2c(cc1CN1CC[C@H]3CO[C@H](CN4CCCC4)[C@H]3C1)OCO2`: 78.6%. Regarding `COC(=O)c1ccc(C2SCC(=O)Nc3c2cnn3C(C)(C)C)cc1` (centres undefined), the INHIBITION is reported as -53.3%. As for `Cc1nc(NCC23CCCN2CCC3)cc(C2CCCNC2)n1` (centres undefined), the figure is -54.3%; as for `O=C(NCCc1ccccn1)[C@@]12CCO[C@@H]1CCN(C1CCC1)C2`, 44.6%. For the compound `Cc1cnc(N2CCC3(CC2)CN(Cc2cccs2)CCO3)nc1`, the INHIBITION is -35.2%. For the compound `CCc1noc(C)c1C(=O)NCC(c1ccc(C)cc1)N(C)C` (centres undefined), the INHIBITION is 71.4%.

`COc1cc(N2C[C@H]3CCN(CCN4CCCC4)C[C@H]3C2)ncn1`: the INHIBITION is -52.5%.

As to `Cc1ccc(C(=O)N2C[C@@H]3OCCN(C)[C@@H]3C2)cn1`, the INHIBITION was -12.2%.

With `CCS(=O)(=O)N1CCc2c(CN3CCOCC3)cncc2C1`, the INHIBITION was -10.2%. For `COc1cccc(-n2ccc3nc(N4CCCC4)ncc3c2=O)c1`, the INHIBITION is listed as 91.7%.

Turning to `COCCN1CCN(c2cc(OC)ncn2)Cc2ccc(C)nc21`, the INHIBITION is given as -102%. The same measure for `CCOc1ncccc1C(=O)N1CCN(C)C2(CCN(C)CC2)C1`: 10.3%; for `O=C(C1CC1)N1CC2(CCNCC2)C1`: -76.2%; for `COCC1CC2(CCN(c3ccccn3)CC2)CN1C(C)C` (centres undefined): -41%. The same measure for `CN(Cc1cncnc1)[C@H]1CN(Cc2ccco2)[C@@H]2CCCO[C@@H]21`: -96.6%. With `CCN1CCC2(CC1)CC(NCc1cccc(C)n1)c1ccccc1O2` (centres undefined), the INHIBITION turned out to be 91.3%. As for `CNS(=O)(=O)CC(=O)NC(C)Cc1ccc(Br)cc1` (centres undefined), the figure is -89.6%; as for `CCCN1CCN(C(=O)c2cccc(C)n2)[C@H]2CS(=O)(=O)C[C@H]21`, -129%. As for `CNC(=O)CN1CCC12CCN(C(=O)Cc1ccccc1)C2` (centres undefined), the INHIBITION was -6.6%. Consider `C[C@@H]1CN2C[C@H](O)CC2CN1Cc1ccncc1` (some centres undefined), for which the INHIBITION is -64.4%.

As for `CS(=O)(=O)N1C[C@@H]2CC[C@H]1CN(Cc1ccncc1)C2`, the INHIBITION is -82.5%.

`COc1ccc(C[C@H]2CNCC[C@@H]2OCC2CC2)cc1`: the INHIBITION was 82.2%. Regarding `CCc1ccc(OCC(=O)N2CCN(CC)CC2)cc1`, the INHIBITION is listed as -123%. The same measure for `COCCN1CCO[C@@H]2CN(S(=O)(=O)c3cccnc3)C[C@@H]2C1`: -76.3%; for `CC(C)(C)CNCC1(O)CCCN(Cc2ccccc2F)C1=O` (centres undefined): 84.5%. For the compound `Cc1n[nH]c2c1C(c1cnn(C)c1)SCC(=O)N2` (centres undefined), the INHIBITION was -51.7%. On to `O=C(COc1ccccc1)N1C[C@@H](O)[C@H](N2CCCC2)C1`, for which the INHIBITION was -15.5%. For the compound `CC(Cn1cncn1)NCc1ccc2nonc2c1` (centres undefined), the INHIBITION was -92.4%.

As for `Cc1noc(C)c1CN1CCO[C@H]2CN(Cc3cccnc3)C[C@H]21`, the INHIBITION came to 0.607%. As for `COc1ccccc1C1CNC(=O)c2nc(-c3ncc[nH]3)[nH]c2C1` (centres undefined), the figure is 89.1%. On to `O=C(Cc1ccccc1)N1CCN(Cc2noc(C3CC3)n2)CC1`, for which the INHIBITION was -62.4%. Consider `O=C(c1cnc(-c2ccccc2)s1)N1CCC2(CC1)OCCO2`, for which the INHIBITION is given as -174%. As to `Cc1nnc(N2CC[C@@]3(O)CCNC[C@H]3C2)c2ccccc12`, the INHIBITION was -14.9%. With `COc1ccc(C[C@H]2CNCC[C@@H]2OC)cc1`, the INHIBITION is given as 78.3%.

In the case of `Cn1nc(-c2cccs2)cc1[C@H]1CN2CC[C@H]1C[C@@H]2CN`, the INHIBITION came to -26%.

In the case of `CCOc1cccc(C(C)NC(=O)N2CCC3(CC2)OCCO3)c1` (centres undefined), the INHIBITION is listed as -117%. As for `CN(C)[C@@H]1CCN(C(=O)Cc2ccc(F)cc2)[C@H]1Cc1cnn(C)c1`, the figure is -2.98%; as for `O=C(c1ccc2c(c1)COC2)N1CCC(Nc2ccccc2)CC1`, -162%. For `CCc1c(C)[nH]c(C2(N)CCCC2)nc1=O`, the INHIBITION worked out at -43.5%.

Consider `CN1CCO[C@H]2CN(C(=O)c3ccoc3)C[C@H]21`, for which the INHIBITION was -144%. For the compound `COCCN1C(=O)C2(CCN(CC3CC3)CC2)c2ccccc21`, the INHIBITION is recorded as -18%.

As to `Cc1ccsc1CN(Cc1cccnc1)C1CC(C)(C)NC(C)(C)C1`, the INHIBITION is reported as 81.4%.

`Cc1cc(F)ccc1CN1CCC(O)(CN2CCCCC2)C1` (centres undefined): the INHIBITION is reported as 78.8%.
